# Measured values from the supplement of paper PMC10849652.
# Targets with a hit are over-represented here; the source holds about 8,800 in all. About 0.5% of all pairs of compound and target were hits. A number with no mark means an inactive call.
# Assays:
# Experiment in all cases: log2 fold change, soluble protein after heating vs DMSO (PISA); higher = thermal stabilisation; K562 lysate, 10 uM; active = over 0.2 and 3.5 SD of the protein, either way, in both replicates (recomputed)
# erlotinib = compound: C#Cc1cccc(Nc2ncnc3cc(OCCOC)c(OCCOC)cc23)c1 [erlotinib]
# How it was run: (§1)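 K562 pellets were dounce-homogenised in PBS pH 7.4 with 1 mM MgCl2, and the crude extract at 1 mg/mL protein was treated with 10 μM compound for 30 min. Aliquots were heated for 3 min across 48°C-58°C, pooled, and brought to 0.5% NP-40 at 4°C; soluble protein was the supernatant after 21,000xg for 90 min. Soluble protein was quantified by TMTpro 16plex LC-MS/MS with channel sums equalised, and reported as log2 fold change in thermal stability against DMSO controls, with values from duplicates.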
# [1] = compound: C/C(=N\NC(=O)C1=CC(=CC=C1)S(=O)(=O)N2CCOCC2)/C3=C(C=CC(=C3)Cl)O
# How it was run: as §1
# [2] = compound: C1=CC(=CC=C1C2=NC3=C(N2)C=C(C=C3)C(=O)N)OC4=CC=C(C=C4)Cl
# How it was run: as §1
# [3] = compound: C1=CC2=C(C=CC(=C2)/C=C\3/C(=O)NC(=NCC4=CC=CS4)S3)N=C1
# How it was run: as §1
# [4] = compound: C1=CC2=NC=CN=C2C=C1/C=C/3\C(=O)NC(=O)S3
# How it was run: as §1
# [5] = compound: C1=CC=C(C=C1)C2=NC(=C(N2)C3=CC=NC=C3)C4=CC(=C(C=C4)Cl)O
# How it was run: as §1
# [6] = compound: C1=CC=C2C(=C1)C3=NNC4=CC=CC(=C43)C2=O
# How it was run: as §1
# [7] = compound: C1CCN(C1)C(=O)NC2=CC=CC(=C2)NC3=NC=C(C(=N3)NCCC4=CN=CN4)Br
# How it was run: as §1
# [8] = compound: C1CN(CCC1(CC2=CC=C(C=C2)Cl)N)C3=NC=NC4=C3C=CN4
# How it was run: as §1
# IRAK-1-4 Inhibitor I = compound: C1COCCN1CCN2C3=CC=CC=C3N=C2NC(=O)C4=CC(=CC=C4)[N+](=O)[O-] [IRAK-1-4 Inhibitor I]
# How it was run: as §1
# UniProt Q15386, sequence (Q15386 whole entry, looked up): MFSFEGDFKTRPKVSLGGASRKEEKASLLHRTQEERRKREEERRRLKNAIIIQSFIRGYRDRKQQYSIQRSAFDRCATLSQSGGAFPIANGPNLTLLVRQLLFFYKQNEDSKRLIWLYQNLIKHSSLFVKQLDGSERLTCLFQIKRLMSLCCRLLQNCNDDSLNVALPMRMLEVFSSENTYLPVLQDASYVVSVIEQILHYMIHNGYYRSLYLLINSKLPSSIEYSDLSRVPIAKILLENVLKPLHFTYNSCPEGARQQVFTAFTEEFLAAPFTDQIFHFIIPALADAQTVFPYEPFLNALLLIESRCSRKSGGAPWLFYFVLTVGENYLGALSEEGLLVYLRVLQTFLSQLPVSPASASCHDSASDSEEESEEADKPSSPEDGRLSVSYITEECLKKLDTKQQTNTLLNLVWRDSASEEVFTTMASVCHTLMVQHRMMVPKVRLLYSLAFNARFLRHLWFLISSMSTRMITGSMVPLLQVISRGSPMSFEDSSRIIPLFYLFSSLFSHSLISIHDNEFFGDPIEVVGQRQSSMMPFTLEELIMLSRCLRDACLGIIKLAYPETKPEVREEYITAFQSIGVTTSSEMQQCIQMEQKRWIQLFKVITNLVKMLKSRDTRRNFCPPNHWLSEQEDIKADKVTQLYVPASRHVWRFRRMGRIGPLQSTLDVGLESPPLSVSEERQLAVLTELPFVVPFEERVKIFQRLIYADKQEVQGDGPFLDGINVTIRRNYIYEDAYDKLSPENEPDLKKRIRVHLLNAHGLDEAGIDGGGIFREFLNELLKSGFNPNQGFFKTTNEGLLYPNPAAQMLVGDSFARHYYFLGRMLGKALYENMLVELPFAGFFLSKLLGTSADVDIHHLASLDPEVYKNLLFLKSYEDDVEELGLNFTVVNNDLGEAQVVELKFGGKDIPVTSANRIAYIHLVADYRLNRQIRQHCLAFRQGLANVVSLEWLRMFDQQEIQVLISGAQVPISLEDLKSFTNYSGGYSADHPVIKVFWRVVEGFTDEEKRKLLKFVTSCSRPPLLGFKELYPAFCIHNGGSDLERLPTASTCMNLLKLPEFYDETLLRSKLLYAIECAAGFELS
# UniProt Q96S44, sequence (Q96S44 whole entry, looked up): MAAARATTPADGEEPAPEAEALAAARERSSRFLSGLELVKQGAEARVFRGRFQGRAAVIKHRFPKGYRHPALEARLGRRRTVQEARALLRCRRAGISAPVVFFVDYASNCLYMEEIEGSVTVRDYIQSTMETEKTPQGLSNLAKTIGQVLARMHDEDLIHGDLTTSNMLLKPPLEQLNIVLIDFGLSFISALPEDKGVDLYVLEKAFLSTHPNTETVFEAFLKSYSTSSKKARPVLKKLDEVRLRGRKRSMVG
# UniProt Q14669, sequence (Q14669 whole entry, looked up): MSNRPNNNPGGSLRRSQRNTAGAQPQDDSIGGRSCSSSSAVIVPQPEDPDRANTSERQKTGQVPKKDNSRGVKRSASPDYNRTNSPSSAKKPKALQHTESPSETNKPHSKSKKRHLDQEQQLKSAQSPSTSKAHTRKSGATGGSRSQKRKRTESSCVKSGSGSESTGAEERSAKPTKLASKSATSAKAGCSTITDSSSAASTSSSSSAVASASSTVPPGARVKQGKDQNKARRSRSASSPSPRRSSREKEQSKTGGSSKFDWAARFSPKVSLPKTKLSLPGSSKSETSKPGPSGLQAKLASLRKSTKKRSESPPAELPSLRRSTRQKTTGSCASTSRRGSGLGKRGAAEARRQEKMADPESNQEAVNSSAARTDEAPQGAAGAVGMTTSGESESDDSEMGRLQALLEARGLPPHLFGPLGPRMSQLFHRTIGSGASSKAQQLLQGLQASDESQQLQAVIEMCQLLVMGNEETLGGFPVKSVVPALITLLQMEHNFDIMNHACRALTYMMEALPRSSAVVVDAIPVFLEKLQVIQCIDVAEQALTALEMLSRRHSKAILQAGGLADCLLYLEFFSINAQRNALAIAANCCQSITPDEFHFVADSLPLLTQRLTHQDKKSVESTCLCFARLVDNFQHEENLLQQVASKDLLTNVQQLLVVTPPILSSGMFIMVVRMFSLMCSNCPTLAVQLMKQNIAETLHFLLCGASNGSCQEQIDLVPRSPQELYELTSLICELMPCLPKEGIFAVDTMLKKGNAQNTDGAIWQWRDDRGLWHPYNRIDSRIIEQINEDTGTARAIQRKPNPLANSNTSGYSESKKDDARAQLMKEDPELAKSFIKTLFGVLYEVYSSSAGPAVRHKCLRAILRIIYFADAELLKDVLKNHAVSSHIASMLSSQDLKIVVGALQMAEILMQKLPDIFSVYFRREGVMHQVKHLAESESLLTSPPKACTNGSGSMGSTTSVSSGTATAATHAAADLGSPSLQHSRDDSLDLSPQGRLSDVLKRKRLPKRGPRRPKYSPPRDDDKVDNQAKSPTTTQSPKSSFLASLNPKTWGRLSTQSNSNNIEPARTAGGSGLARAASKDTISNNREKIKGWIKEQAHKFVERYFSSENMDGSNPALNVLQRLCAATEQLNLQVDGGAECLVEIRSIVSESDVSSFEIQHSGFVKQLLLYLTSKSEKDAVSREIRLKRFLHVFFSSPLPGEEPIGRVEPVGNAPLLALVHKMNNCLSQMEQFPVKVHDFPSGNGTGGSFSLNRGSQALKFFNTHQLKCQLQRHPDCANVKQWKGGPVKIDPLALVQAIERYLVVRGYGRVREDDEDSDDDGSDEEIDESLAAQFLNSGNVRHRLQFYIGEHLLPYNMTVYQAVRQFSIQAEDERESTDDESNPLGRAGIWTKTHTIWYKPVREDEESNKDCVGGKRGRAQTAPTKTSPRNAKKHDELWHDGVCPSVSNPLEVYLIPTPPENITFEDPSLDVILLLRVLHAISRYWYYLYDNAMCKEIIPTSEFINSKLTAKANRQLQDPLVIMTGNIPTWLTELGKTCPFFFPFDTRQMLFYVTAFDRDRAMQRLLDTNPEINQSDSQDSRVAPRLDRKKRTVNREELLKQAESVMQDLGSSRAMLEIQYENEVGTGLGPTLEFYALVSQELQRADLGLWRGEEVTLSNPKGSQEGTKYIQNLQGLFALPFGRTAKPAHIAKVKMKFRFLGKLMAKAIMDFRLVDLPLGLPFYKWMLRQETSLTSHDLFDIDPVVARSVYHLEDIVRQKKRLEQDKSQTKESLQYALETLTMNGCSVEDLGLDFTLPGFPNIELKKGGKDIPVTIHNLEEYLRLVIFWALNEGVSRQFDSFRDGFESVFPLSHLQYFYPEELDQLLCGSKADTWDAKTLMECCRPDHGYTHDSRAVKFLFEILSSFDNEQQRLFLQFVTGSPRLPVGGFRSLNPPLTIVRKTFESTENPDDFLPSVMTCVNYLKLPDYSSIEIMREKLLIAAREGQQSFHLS
# UniProt A6NFQ2, sequence (A6NFQ2 whole entry, looked up): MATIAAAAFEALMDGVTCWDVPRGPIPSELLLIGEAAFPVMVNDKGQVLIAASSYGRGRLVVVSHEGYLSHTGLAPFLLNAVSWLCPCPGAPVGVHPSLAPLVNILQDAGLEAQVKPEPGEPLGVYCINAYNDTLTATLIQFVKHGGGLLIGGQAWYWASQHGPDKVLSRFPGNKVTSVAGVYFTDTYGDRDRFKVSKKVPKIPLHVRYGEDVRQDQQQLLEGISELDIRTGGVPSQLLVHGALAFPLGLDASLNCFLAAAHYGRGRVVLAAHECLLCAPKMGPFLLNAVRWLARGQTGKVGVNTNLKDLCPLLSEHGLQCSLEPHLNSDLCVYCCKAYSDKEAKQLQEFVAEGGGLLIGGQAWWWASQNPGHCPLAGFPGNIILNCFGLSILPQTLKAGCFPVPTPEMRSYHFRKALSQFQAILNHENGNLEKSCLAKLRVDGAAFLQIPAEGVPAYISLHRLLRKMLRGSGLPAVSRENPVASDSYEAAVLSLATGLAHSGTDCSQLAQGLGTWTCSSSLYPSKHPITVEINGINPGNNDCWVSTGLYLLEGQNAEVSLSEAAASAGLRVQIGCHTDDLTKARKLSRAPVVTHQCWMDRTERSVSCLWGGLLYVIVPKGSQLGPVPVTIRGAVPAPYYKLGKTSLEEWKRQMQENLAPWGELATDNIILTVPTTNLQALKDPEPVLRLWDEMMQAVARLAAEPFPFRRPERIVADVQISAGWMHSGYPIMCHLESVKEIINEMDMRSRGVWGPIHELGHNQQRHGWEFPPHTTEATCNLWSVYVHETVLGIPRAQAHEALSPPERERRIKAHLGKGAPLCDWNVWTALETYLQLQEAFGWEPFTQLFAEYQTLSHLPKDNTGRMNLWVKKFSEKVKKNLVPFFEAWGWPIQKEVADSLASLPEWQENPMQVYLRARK
# UniProt Q9Y2W6, sequence (Q9Y2W6 whole entry, looked up): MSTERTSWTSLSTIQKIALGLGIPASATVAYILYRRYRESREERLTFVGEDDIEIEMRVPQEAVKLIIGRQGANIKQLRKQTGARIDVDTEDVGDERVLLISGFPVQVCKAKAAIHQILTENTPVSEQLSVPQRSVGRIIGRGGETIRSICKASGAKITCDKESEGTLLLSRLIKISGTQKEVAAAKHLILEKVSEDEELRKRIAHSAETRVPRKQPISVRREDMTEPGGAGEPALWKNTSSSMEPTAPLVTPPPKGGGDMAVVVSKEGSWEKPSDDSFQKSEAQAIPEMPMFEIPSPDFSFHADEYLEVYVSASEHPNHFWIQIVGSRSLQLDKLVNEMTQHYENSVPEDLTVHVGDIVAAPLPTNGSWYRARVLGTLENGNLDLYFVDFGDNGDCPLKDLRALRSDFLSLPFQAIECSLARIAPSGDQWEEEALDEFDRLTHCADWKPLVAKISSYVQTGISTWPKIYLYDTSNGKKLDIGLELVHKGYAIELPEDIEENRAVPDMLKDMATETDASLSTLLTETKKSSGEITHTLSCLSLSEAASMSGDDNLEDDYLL
# UniProt Q13595, sequence (Q13595 whole entry, looked up): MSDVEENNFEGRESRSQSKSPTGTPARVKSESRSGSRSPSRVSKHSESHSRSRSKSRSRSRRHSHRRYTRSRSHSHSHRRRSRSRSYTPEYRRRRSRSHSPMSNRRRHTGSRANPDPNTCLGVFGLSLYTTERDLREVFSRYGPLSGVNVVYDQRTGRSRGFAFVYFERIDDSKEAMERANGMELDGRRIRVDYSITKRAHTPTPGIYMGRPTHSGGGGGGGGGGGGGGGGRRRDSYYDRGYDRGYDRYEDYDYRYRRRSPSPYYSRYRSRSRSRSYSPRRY
Target,log2 fold change (erlotinib),log2 fold change [1],log2 fold change [2],log2 fold change [3],log2 fold change [4],log2 fold change [5],log2 fold change [6],log2 fold change [7],log2 fold change [8],log2 fold change (IRAK-1-4 Inhibitor I)
UCHL5 (UniProt Q5LJA9),-0.052,0.084,0.005,-0.024,-0.032,0.016,-0.045,0.035,0.006,0.054
TUBB6 (UniProt K7ES63),-0.19,0.058,-0.06,0.047,-0.01,-0.154,-0.029,-0.19,-0.22,0.048
TCAF2 (UniProt A6NFQ2),-0.006,-0.218,-0.003,-0.059,-0.038,-0.027,-0.033,-0.022,-0.047,-0.005
TK1 (UniProt K7ERV3),0.01,-0.061,0.078,-0.047,-0.114,0.048,0.036,0.017,0.222,0.04
TMEM70 (UniProt Q9BUB7),-0.018,-0.003,-0.106,0.03,0.038,-0.073,0.011,0.006,-0.028,0.086
TRIP12 isoform 2 (UniProt Q14669),0.034,0.013,-0.014,0.004,0.024,-0.027,-0.02,0.019,-0.021,-0.032
UCHL5 isoform 3 (UniProt Q9Y5K5),-0.015,-0.012,0.015,-0.018,0.01,-0.005,0.001,0,-0.014,-0.018
TBC1D2B (UniProt Q9UPU7),-0.005,-0.028,0.098,0.03,-0.053,0.042,-0.111,-0.031,-0.024,-0.075
TRA2A (UniProt Q13595),-0.164,-0.261,-0.092,-0.03,-0.137,0.038,-0.024,0.083,-0.234,-0.102
TRNAU1AP (UniProt Q9NX07),0.019,0.083,-0.037,0.114,0.038,-0.028,-0.31,-0.071,0.015,-0.005
TRAPPC9 isoform 2 (UniProt Q96Q05),0.033,0.113,-0.01,0.006,-0.04,-0.012,-0.005,0.027,0.034,0.027
TP53RK (UniProt Q96S44),-0.005,0.025,0.038,-0.24 (active),-0.37 (active),-0.03,0.042,0.014,-0.022,-0.008
UBE3C (UniProt Q15386),0.035,-0.061,-0.067,0.011,-0.036,-0.01,-0.022,0.027,0.049,0
TDRKH (UniProt Q9Y2W6),-0.067,0.023,-0.017,-0.018,-0.065,0.02,-0.086,-0.011,-0.022,0.047
TROAP (UniProt Q12815),-0.023,-0.02,0.028,-0.036,-0.054,0.017,-0.027,0.035,0.104,-0.011
